# TRHR enhancer = qHTS for Small Molecule Agonists and Allosteric Enhancers of Human TRH Receptor: Primary Screen for Enhancers. enhancement, % at 2 µM. TRHR cells, fluo-8 calcium fluorescence, EC20 TRH enhancement. actives 0.66% (n = 360,000). Thyrotropin-releasing hormone receptor (Homo sapiens), P34981. AID 493056, 2011; in the data active = enhancement above about 30%
# Target sequence (P34981 whole entry, looked up): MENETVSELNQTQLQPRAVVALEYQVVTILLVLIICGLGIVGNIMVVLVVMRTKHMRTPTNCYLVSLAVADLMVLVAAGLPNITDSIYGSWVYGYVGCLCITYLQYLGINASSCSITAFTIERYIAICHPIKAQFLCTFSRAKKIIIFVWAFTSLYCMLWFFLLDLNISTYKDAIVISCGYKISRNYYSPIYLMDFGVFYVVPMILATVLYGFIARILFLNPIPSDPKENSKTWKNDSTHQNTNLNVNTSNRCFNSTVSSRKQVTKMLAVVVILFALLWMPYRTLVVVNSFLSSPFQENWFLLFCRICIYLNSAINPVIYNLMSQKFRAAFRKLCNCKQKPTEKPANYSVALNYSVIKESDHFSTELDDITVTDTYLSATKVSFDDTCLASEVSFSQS
#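 Enhancer read-out: after compound pinning and an initial kinetic agonist-mode read, an EC20 of TRH (10 nM final) was injected and fluo-8 calcium signal (Ex 480/Em 530) followed at 1 s/cycle for 100 cycles in TRHR-expressing cells.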
# D1 PAM = Potentiators of Human D1 Dopamine Receptor: qHTS; HEK293 TREx D1 cells, calcium flux, dopamine EC20 potentiation; potentiation, % at 10 µM; AID 504651, 2011; D(1A) dopamine receptor (Homo sapiens), P21728; actives 0.036% (n = 360,000); in the data active = potentiation above about 30%
# TRHR ag = qHTS for Small Molecule Agonists and Allosteric Enhancers of Human TRH Receptor: Primary Screen for Agonists | Thyrotropin-releasing hormone receptor (Homo sapiens), P34981 | TRHR cells, calcium flux fluo-8, FDSS agonist mode | activation, % at 2 µM | actives 0.18% (n = 360,000) | AID 493084, 2011
#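 TRHR-expressing cells, plated overnight in medium with 10% serum, were loaded with fluo-8 calcium dye at room temperature. After a 10 s baseline, library compound was pin-added and calcium release was recorded kinetically (ex 480/em 530) as agonist response.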
# D1 antag = Antagonist of Human D 1 Dopamine Receptor: qHTS. D(1A) dopamine receptor (Homo sapiens), P21728. HEK293 TREx D1 cells, calcium flux, dopamine EC80; stronger effect = lower value. activity change, negative = inhibition, % at 10 µM. actives 3.2% (n = 360,000). AID 504652, 2011; in the data active = activity change below about -30%
#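 After overnight tetracycline induction at 30 C, force-coupled D1 HEK293 cells took up a no-wash calcium dye at room temperature. Compounds were added and monitored 180 s, and the response to EC80 dopamine was then recorded.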
# D1 ag = Allosteric Agonists of the Human D1 Dopamine Receptor: qHTS | activation, % at 2 µM | HEK293 T-REx D1 cells, calcium flux, agonist mode | actives 1% (n = 360,000) | AID 504660, 2011
#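 Inducible HEK293 T-REx D1 cells, force-coupled to calcium signalling, were plated at 4000 cells/well with tetracycline and held overnight at 30 C. After no-wash calcium dye loading, compound-evoked calcium rise over 180 s flagged agonists.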
# Epigenetic reg = Quantitative High-Throughput Screen for Regulators of Epigenetic Control | actives 0.2% (n = 280,000) | murine LDR cells, GFP reporter derepression, 30 h | Potency, µM (series often up to 53.9 µM), most hits filed as activators | AID 1865, 2009; active = well fitted activation curve with a large enough effect; inconclusive = small, poorly fitted or top-dose-only effect; also: nearly all actives have a fitted effect of over 60% in size
#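 In this reporter-derepression format, murine cells bearing a silenced integrated CMV-GFP locus incubate with test compound (30 h, 37 C), then are washed and imaged; fluorescent objects of 20–120 um count as induced cells.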
# Hits are given with their value; i = inactive; ? = inconclusive; nt = no result given; ! = a repeat was not active. This is a sample that favours compounds with a hit; in the whole collection about 4.6% have one here. Rule as the data show it, unless noted: active = activation above about 30%; inactive = the rest.
SMILES,TRHR enhancer,D1 PAM,TRHR ag,D1 antag,D1 ag,Epigenetic reg
Cc1ccc(C=Nc2ccccc2C(N)=O)cc1,i,i,i,-34.7,60.3,i
CCCCC(=O)Nc1cccc(-c2nc3ncccc3o2)c1C,i,i,i,i,i,i
Cc1ccc(-c2c3c(=O)n(C)c(=O)n(C)c3c3c(C)nc4ccccc4n23)cc1,i,i,i,i,i,i
Cc1ccc(S(=O)(=O)c2cn(CC(=O)Nc3ccc(Cl)cc3)c3ccc(F)cc3c2=O)cc1C,i,i,i,i,i,i
COc1ccc(-c2cc(=O)[nH]c(=S)[nH]2)cc1,i,i,i,i,i,i
O=C(NC(=S)Nc1ccc2cn[nH]c2c1)c1ccccc1,i,i,i,-35,i,i
COc1ccc(NC(=S)Nc2ccc3nccnc3c2)cc1,i,i,i,-34,i,i
CCC(CC)C(=O)Nc1ccc2nc(SCC(=O)N3CCOCC3)sc2c1,i,i,i,i,i,i
COc1ccccc1/C=C/C=C1\Oc2c(ccc(O)c2CN2CCN(CCO)CC2)C1=O,i,i,i,-30.8,114.3,i
COc1ccc(C2Nc3ccccc3C(=O)N2Cc2ccccc2)cc1 (centres undefined),i,i,i,-39.3,i,nt
O=C(Nc1ccc(N2CCCC2)c(Cl)c1)c1ccc([N+](=O)[O-])o1,i,i,i,i,i,i
Cc1cccc(NC(=S)NC2CC3CCCC(C2)N3Cc2cccs2)c1 (centres undefined),i,i,i,-89,i,i
Cc1cc2c(=O)[nH]c(Cc3ccccc3)nc2s1,i,i,i,-41.5,i,i
Cc1cc(Br)ccc1NC(=O)CN(C)C(=O)CCSc1ccc(F)cc1,i,i,i,-35.1,i,nt
COc1ccc(C2N(c3ccc(Cl)cc3)C(=O)C3CCCN32)cc1 (centres undefined),i,i,i,-38,i,i
O=C(Nc1ccc(Cl)cc1)Nc1cnccn1,i,i,i,i,i,i
O=C(Nc1ccc(N2CCOCC2)cc1)c1ccc2nc(-c3ccco3)c(-c3ccco3)nc2c1,i,i,i,i,i,i
Cc1ccc(NC(=O)N(Cc2cc3cc(C)cc(C)c3[nH]c2=O)CC2COCCO2)cc1 (centres undefined),i,i,i,i,i,i
COc1ccc(C(=O)C(C)[n+]2ccc(C)c3ccccc32)cc1[N+](=O)[O-] (centres undefined),i,i,i,i,51.8,nt
CCN(Cc1ccccc1)C(=O)CCS(=O)(=O)c1cc(Br)cc2c1N(C(=O)C1CC1)CC2,i,i,i,i,i,i
Cc1cccc(OCC(O)Cn2c(=N)n(Cc3ccccc3)c3ccccc32)c1 (centres undefined),i,i,i,i,68,i
CC(=O)NC1CC2CCCC(C1)N2Cc1ccc(C)cc1 (centres undefined),i,i,i,i,i,nt
Cc1ccc(S(=O)(=O)N(CC(=O)N/N=C/c2cccc(C)c2)c2cccc3cccnc23)cc1,i,i,i,-30.2,i,i
Cc1ccc(Cl)cc1Nc1nn2c(=O)c3ccc(C(=O)NCc4ccc(F)cc4)cc3nc2s1,i,i,i,-33.4,i,i
CC1Cc2cc(S(=O)(=O)NCc3ccccc3Cl)ccc2N1C(=O)C1CCC1 (centres undefined),i,i,i,-80.4,i,i
SMILES,TRHR enhancer,D1 PAM,TRHR ag,D1 antag,D1 ag,Epigenetic reg
CCN1CCN(Cc2c(O)ccc3c2O/C(=C\c2ccccc2)C3=O)CC1,i,i,i,i,51.5,i
Cc1cc(NC(=O)N(C)CCc2c(C)nn(C)c2C)ccc1Br,i,i,i,i,i,i
COc1ccc(C)cc1Nc1n[n+](-c2ccccc2)c(-c2c(Cl)cccc2Cl)s1,i,i,i,i,32.4,nt
CC(C)c1ccc(Cn2ccc3c4c(N)nc(NC5CC5)nc4ccc32)cc1,nt,nt,nt,nt,nt,i
O=C1CN(C(=O)c2ccc(Cl)cc2Cl)C(c2ccc(F)cc2)c2cc(F)ccc2N1 (centres undefined),i,i,i,i,i,i
Cc1ccc(-c2nnn3c2nc(NCC(C)c2ccccc2)c2ccccc23)cc1 (centres undefined),i,i,i,i,i,i
Cc1ccc2c(=O)cc(C(=O)Nc3c(C(=O)Nc4cccc(Cl)c4)oc4ccccc34)oc2c1,i,i,i,-46.5,i,i
O=C(COC(=O)c1cc[n+]([O-])cc1)Nc1ccc(Br)cc1,i,i,i,i,i,nt
CN1C2CCC1CC(NC(=O)c1ccc(Cl)cc1)C2 (centres undefined),i,i,i,-32.0,i,i
COc1cccc(CNC(=O)c2c(C)nn(-c3cccc(C)c3)c2-n2cccc2)c1,i,i,i,i,i,i
Oc1[nH]c2ccccc2c1N=Nc1ccccc1F,i,i,i,i,38.7,?
CN(Cc1ccccc1)c1nc2c(S(=O)(=O)c3cccc(Cl)c3)nnn2c2ccsc12,i,i,i,-32.1,i,i
Cc1ccc(-c2noc(-c3ccccc3NC(=O)C3CC(=O)N(c4cccc(C)c4)C3)n2)cc1 (centres undefined),i,i,i,i,i,15.8µM
O=c1[nH]c2ccc(NCc3ccc(-c4ccc(Cl)cc4)o3)cc2[nH]1,i,i,i,i,i,i
COc1ccc2c(=O)c(-c3cnn(-c4ccccc4)c3)c(C)oc2c1,i,i,i,i,i,i
Cn1c(N)c(-c2ccccc2)c2ccc([N+](=O)[O-])cc2c1=O,i,i,i,i,242.4,nt
COc1ccc(Cn2ccnc2SCC(=O)Nc2ccccc2F)cc1,i,i,i,-31,i,nt
N#Cc1c(C(F)(F)F)cc(-c2cccs2)nc1SCC(=O)Nc1cccc(Br)c1,i,i,30,i,184,10µM
COc1ccc(-n2nc(C(=O)NCCc3ccc(OC)c(OC)c3)c3c4ccccc4n(C)c3c2=O)cc1,i,i,i,i,i,i
COc1ccc(NC(=O)CSc2nnnn2-c2ccccc2OC)c(OC)c1,i,i,i,-68,i,nt
COc1ccc(Nc2nc(N)c3cc(OC)c(OC)cc3n2)cc1,i,i,i,i,i,i
COc1ccc(NC(=O)C2COc3ccccc3C2)cc1Cl (centres undefined),i,i,i,i,i,i
O=C(Cc1ccc(Cl)cc1)Nc1ccc(N2CCCC2)cc1,i,i,i,i,i,i
COc1ccc(NC(=O)CN2C(=O)CCn3nc(-c4cccn4C)cc32)cc1Cl,i,i,i,i,i,i
N#CCCN(Cc1cccnc1)S(=O)(=O)c1ccc(S(=O)(=O)N2CCCCCC2)cc1,i,i,i,i,i,i
O=C(Nc1ccc(F)c(Cl)c1)c1cccnc1,i,i,i,i,i,nt
O=C(NCc1ccc(Cl)cc1)c1ccc(CNS(=O)(=O)c2ccc(F)cc2)cc1,i,i,i,i,i,i

# Assay outcomes deposited in PubChem BioAssay by National Center for Advancing Translational Sciences (NCATS).
